Sampled rows, rich in hits. Any-hit rate of the full collection: about 4.3%.
Wnt act – Wnt/beta-catenin pathway activators, primary screen, cell-based, plate reader, single point. Wnt/beta-catenin reporter cell assay, activator. activation, % at 9.35 µM. 1.2% of 300,000 active. AID 743398, 2014; in the data active means activation above about 30%, passing the limit was not always enough;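 further: 0% = neutral control wells and 100% = positive control wells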
MLL AF4-AF9 inh – inhibitors of AF4 peptide binding to AF9, primary screen, biochemical, AlphaScreen, biotin-AF4 peptide, FLAG-AF9, single point; Protein AF-9 (Homo sapiens), P42568; inhibition, % at 10 µM; 0.47% of 350,000 active;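 active means every replicate reaching a set inhibition limit, whatever the replicate mean, cut at about 25% in these data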;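 further: 0% = plate neutral control median and 100% = total signal loss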
MITF act – activators of MITF-driven TRPM1 promoter reporter, primary screen, cell-based, SK-MEL-5, luciferase, single point. SK-MEL-5 TRPM1-promoter luciferase, 24 h; % of positive control, neutral wells = 0. activation, % at 12.5 µM. 0.75% of 300,000 active. AID 588334, 2011;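 active means mean activation of at least 80% with every replicate also reaching 80%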;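 further: 0% = neutral control wells and 100% = parthenolide positive control wells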
esBAF inh – Bmi1 luciferase reporter increase in mESCs, primary screen, esBAF inhibitor project, mouse ES cells, Bmi1 luciferase knock-in, single point. 24 h; 100% = twice the neutral-well signal. 2% of 350,000 active. reporter increase, % at 12.5 µM; in the data active means activation above about 40%;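 further: 0% = median of the plate's neutral control wells and 100% = double that signal; a rise in the Bmi1 reporter signal indicates esBAF inhibition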
SMARCA2 activ – SMARCA2 (BRM) function activators, primary screen, cell-based, luminescence, high throughput; MG213 cells, MMTV-luciferase reporter, dexamethasone, overnight; activation, % at 9.1 µM; 1% of 370,000 active; in the data active means activation above about 7.8%;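 further: 0% = vehicle wells and 100% = reference activator wells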
FGF22 binding-1 – binders of human FGF22 protein, primary screen, FGF22 synaptogenesis inhibitor project, biophysical, thermal shift, single point | Fibroblast growth factor 22 (Homo sapiens), Q9HCT0 | recombinant FGF22 thermal shift, SYPRO orange fluorescence; percent of sucrose octasulfate shift, DMSO zero | activity (Tm shift, normalised), % at 9.99 µM | AID 651658, 2012 | 1.5% of 340,000 active;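 active means mean Tm shift, scaled 0 neutral to 100 positive control, at about 1.3% or above, every replicate too, limit read from the data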
Target sequence (Q9HCT0 whole entry, looked up): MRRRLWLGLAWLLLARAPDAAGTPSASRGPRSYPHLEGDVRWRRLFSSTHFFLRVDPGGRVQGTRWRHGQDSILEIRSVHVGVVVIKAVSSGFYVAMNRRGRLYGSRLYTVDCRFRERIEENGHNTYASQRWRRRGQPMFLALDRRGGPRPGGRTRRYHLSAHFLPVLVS
FGF22 binding-2 – binders of human FGF22 protein, dose response, FGF22 synaptogenesis inhibitor project, biophysical, thermal shift, cherry-pick retest; shares compounds with FGF22 binding-1; recombinant FGF22 thermal shift, SYPRO orange fluorescence; thermal shift activity, °C (ΔTm) at 38 µM; 2% of 1,000 active;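 active means fitted rise in melting shift crosses a set limit at or below the top valid dose tested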
FGF22 TSA DP – binders of human FGF22 protein, dose response, FGF22 synaptogenesis inhibitor project, biophysical, thermal shift, dry powder | Thermal shift assay, SYPRO orange, melting temperature shift | 50 tested, under 10 active | Tm shift (activity), % at 38 µM | shares compounds with FGF22 binding-1;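 active means compounds whose fitted dose curve of melting temperature shift rises past a set threshold within the tested doses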
TSA no protein – compound-only thermal shift signal without protein, dose response, artefact control for FGF22 binder project, biochemical, cherry-picked samples, RT-PCR instrument | shares compounds with FGF22 binding-1 | compound-only SYPRO orange thermal shift counter-screen, no protein | AC50, µM (series often up to 38 µM) | 2% of 1,000 active | AID 743019, 2013;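 active means rising signal whose fitted curve reaches the 0.54 level within the top valid dose, showing a melting point, actives reach about 13 µM in these data; inactive means the rest, including activity in the opposite direction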; further: value is where the raw curve crosses a fixed level and not half-maximal
* marks the source's active call; other numbers are inactive results; i = inactive; · = not tested or not shown; [ ] = dose if it differs, or a comment.

SMILES | Wnt act | MLL AF4-AF9 inh | MITF act | esBAF inh | SMARCA2 activ | FGF22 binding-1 | FGF22 binding-2 | TSA no protein | others
COc1nsnc1NS(=O)(=O)c1ccc(NC(=S)NC(=O)c2ccncc2)cc1 | 2 | -16 | 21 | 16 | -1 | 0 | · | ·
O=C(Nc1ccc2nc3ccccc3nc2c1)c1ccc(Br)cc1 | · | · | 23 | 17 | -3 | · | · | ·
COc1ccc(C(CNC(=O)COc2cc(C)ccc2Cl)N2CCCCC2)cc1 (stereo not drawn) | -3 | 1 | 13 | · | 0 | 0 | · | ·
C[C@@H]1CN([C@@H](C)CO)S(=O)(=O)c2ccc(-c3ccc(F)cc3)cc2O[C@@H]1CN(C)C(=O)Nc1ccccc1F | · | -2 | · | 3 | · | 1.7* | 0.088 | i
Cc1ccc(CCNc2ncnc(Cl)c2N)cc1 | -8 | 3 | 20 | -33 | -4 | 1.7* | -0.12 | i
Cn1cc(CNC(=O)c2sc3cccc(Cl)c3c2Cl)cn1 | -6 | · | 9 | · | 0 | · | · | ·
COc1cc(O)c(CC=C(C)C)c(O)c1C(=O)CCc1ccc(O)cc1 | -1 | 5 | 10 | 20 | 1 | 1 | · | ·
NS(=O)(=O)c1ccc(NC(=O)Nc2cccc(Cl)c2)cc1 | 3 | 2 | 6 | · | 2 | 2.2* | -0.043 | i
COc1cc(C2C(C#N)=C(N)Oc3n[nH]c(-c4cccnc4)c32)ccc1OCC(N)=O (stereo not drawn) | 0 | 2 | 6 | -7 | 1 | 0 | · | ·
CC(=O)c1ccc(NC(=O)c2noc(C(C)C)c2[N+](=O)[O-])cc1 | -2 | -2 | -3 | · | 2 | 1.7* | 0.13 | i
O=C(NCc1ccc(Cl)cc1)c1n[nH]c([N+](=O)[O-])c1Cl | 5 | -4 | 0 | · | 2 | 4.2* | 0.34 | i
O=C(C[C@@H]1CC[C@@H](NC(=O)c2ccccn2)[C@H](CO)O1)NCc1cccc(F)c1 | · | 1 | · | -1 | · | 0 | · | ·
COc1ccc(NC(=O)N[C@H]2CC[C@@H](CCn3cc(-c4ccc(OC)cc4)nn3)O[C@@H]2CO)cc1 | · | 1 | · | 2 | · | 1.3* | 0.11[42 µM] | i
C[C@@H]1CN([C@H](C)CO)C(=O)Cc2cc(NC(=O)Cc3cn(C)c4ccccc34)ccc2O[C@H]1CN(C)C(=O)Nc1ccc(F)cc1 | · | -3 | · | -2 | · | 0 | · | ·
O=C1C(Cl)=C(NS(=O)(=O)c2ccc([N+](=O)[O-])cc2)C(=O)c2ccccc21 | -1 | 6 | -59 | · | -4 | 1.9* | 0.13 | i
C[C@@H](O)C#Cc1ccc([C@H]2[C@H]3CN(C(=O)c4cccc(F)c4)CCCCN3[C@H]2CO)cc1 | · | -3 | · | -4 | · | 0 | · | ·
COCC(=O)N1CC2(C1)[C@H](c1ccc(-c3cccc(C)c3)cc1)[C@H](CO)N2C(=O)C1CC1 | · | -8 | · | · | · | 1.5* | 0.062[42 µM] | i
COc1ccc(/C=N/Nc2ccc([N+](=O)[O-])cc2)cc1O | 33* | 0 | 104* | 81* | 2 | 1.8* | · | i
COc1ccc(C)cc1NC(=O)c1cc2ccccc2o1 | · | · | 7 | 8 | 3 | · | · | ·
CN=C1NN=C(c2cc(C)n(-c3c(C)n(C)n(-c4ccccc4)c3=O)c2C)CS1 | -1 | -1 | 2 | 11 | 4 | 1.6* | 0.13 | i
CSc1n[nH]c(-c2sccc2OCc2ccc(C)cc2)n1 | · | · | · | 9 | -3 | · | · | ·
CO[C@@H]1CN(C)C(=O)c2ccc(NC(C)=O)cc2OC[C@@H](C)N(C(=O)Cc2ccccn2)C[C@H]1C | · | -2 | · | 0 | · | 1.4* | 0.036[42 µM] | i
C[C@@H]1CN([C@@H](C)CO)C(=O)c2cc(NS(=O)(=O)c3ccc(Cl)cc3)ccc2O[C@@H]1CN(C)S(=O)(=O)c1ccc(F)cc1 | · | -2 | · | 4 | · | 2.9* | 0.18[42 µM] | i
COCC(=O)N(C)C[C@@H]1Oc2ncc(-c3ccc(F)cc3)cc2C(=O)N([C@@H](C)CO)C[C@H]1C | · | -2 | · | 3 | · | 0 | · | ·
O=C(NNC(=O)c1ccccc1F)c1ccc(NS(=O)(=O)c2ccc(F)cc2)cc1 | 0 | -21 | 5 | 8 | 0 | 1.8* | 0.07 | i
SMILES | Wnt act | MLL AF4-AF9 inh | MITF act | esBAF inh | SMARCA2 activ | FGF22 binding-1 | FGF22 binding-2 | TSA no protein | others
O=C(Nc1ccncc1)c1sc2ccccc2c1Cl | 28 | -1 | 17 | · | -1 | 0 | · | ·
CC1=C2[C@@H](c3ccccc3)OB(O)C[C@@H]2n2c(=O)n(-c3ccccc3)c(=O)n2C1 | · | -2 | · | · | · | 1.3* | -0.18 | i
N#C/C(=C\c1ccc(Cl)cc1)c1nc(-c2ccco2)cs1 | 1 | 4 | 24 | · | 2 | 0 | · | ·
COC(=O)C1=C(C)N(Cc2cccc(C(F)(F)F)c2)C(=NCc2ccc(C(F)(F)F)cc2)NC1c1cccc(C(F)(F)F)c1 (stereo not drawn) | -28 | -1 | · | · | -4 | 42 | · | ·
Cc1cc(C)c2c(N)c(C(=O)NN)sc2n1 | 4 | 1 | 17 | · | -2 | 0 | · | ·
O=C(CCc1c[nH]c2ccccc12)Nc1ccc(Nc2cccnc2)cc1 | 0 | · | · | · | -4 | 2.0* | -0.069 | i
O=C(N/N=C/c1cccc(Oc2ccccc2)c1)c1cccc(O)c1 | 6 | 4 | 36 | 29 | 3 | 1.5* | 0.029 | i | FGF22 TSA DP=0
Cc1nn(-c2ccccc2)c(C)c1C(=O)OCC(=O)Nc1ccc(C(N)=O)cc1 | 0 | 0 | · | 5 | -3 | 0 | · | ·
O=C(C[C@@H]1CC[C@@H]2[C@H](COC[C@H](O)CN2C(=O)c2ccccc2)O1)NCCCN1CCOCC1 | · | -6 | · | -3 | · | 0 | · | ·

High-throughput results (PubChem BioAssay)
